Assay results as given in PubChem BioAssay AID772 (SRMLSC, 2007).
The campaign covered roughly 3,300 compounds. About 20 (0.6%) were called active.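 The calls were made as follows: active = growth inhibition above 90%, meaning viable cell count cut by more than 90% versus vehicle controls; inactive = growth inhibition below 90%.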 The sample as a whole holds a higher share of actives than the screen did.

Assay: HT29 colon tumor cell growth inhibition, primary screen, imaging, high content imaging, 72 h, CellTiter-Glo (AID 772);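 as to condensed nuclei: condensed means nuclear area below control median minus 1.5 SD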
Conditions: HCS imaging cell count, at 10 µM, stronger effect = higher value; for condensed nuclei: measured here: percent cells with condensed nuclei
[1] = measured here: ATP CellTiter-Glo viability

Row | SMILES | growth inhibition | growth inhibition [1] [%] | condensed nuclei [%]
1 | C=CCOC(=O)C1=C(C)OC(N)=C(C#N)C1c1ccoc1 (stereo unspecified) | 45.6% (inactive) | 21.7 | 6.32
2 | CCOc1cccc(-c2nnc3sc(-c4cc(OC)c(OC)c(OC)c4)nn23)c1 | -44.5% (inactive) | -50.4 | 2.45
3 | Cc1nnc(C)n1/N=C/c1cccn1C | -26.9% (inactive) | -16.7 | 2.68
4 | COC(=O)c1ccccc1NC(=O)CSc1nnc(-c2ccncc2)o1 | 11.7% (inactive) | -27.3 | 4.89
5 | Fc1ccc2[nH]c3c(N4CCN(Cc5ccc6c(c5)OCO6)CC4)ncnc3c2c1 | 92% (active) | 96.7 | 24.5
6 | COCCN(CCOC)C(=O)C12CCC(C)(C(=O)C1)C2(C)C (stereo unspecified) | 31.4% (inactive) | -4.4 | 10.7
7 | COCCCn1c2nc3ccccc3nc2c2c(=O)n(-c3ccccc3OC)c(C)nc21 | -36.8% (inactive) | -45.7 | 1.23
8 | CSc1nc2sc3c(c2c2nnnn12)CCCC3 | 37.7% (inactive) | 9.47 | 2.53
9 | Cc1[nH]c2ccc(F)cc2c(=O)c1SC(F)(F)C(F)C(F)(F)F (stereo unspecified) | -7.36% (inactive) | -57.2 | 1.61
10 | Clc1ccc2[nH]c3c(NCCCN4CCOCC4)ncnc3c2c1 | 88.5% (inactive) | 96.8 | 45.3
11 | CC1(C)Cc2c(C#N)c(SCc3nc4ccccc4[nH]3)nc(N3CCOCC3)c2CO1 | 90.8% (active) | 83.4 | 5.26
12 | CCOC(=O)CSc1nnc2n(Cc3ccccc3)c(=O)c3c4c(sc3n12)CCC4 | 17.8% (inactive) | -5.86 | 16.9
13 | C=CCOC(=O)C1=C(C)NC(SCC(=O)Nc2ccc(C)c(Cl)c2)=C(C#N)C1c1ccco1 (stereo unspecified) | 81.3% (inactive) | 81.8 | 10.5
14 | COc1cccc(-c2nnc3sc(-c4ccc(Cl)cc4)nn23)c1 | -127% (inactive) | -46.5 | 8.69
15 | CC(=O)c1cc(C#N)c(SCc2ccncc2)nc1C | 26.3% (inactive) | 11 | 4.17
16 | CCOC(=O)c1c(C)n(C)c2ccc(OC)c(NC(=O)CCN3CCSCC3)c12 | -24% (inactive) | -19.5 | 1.98
17 | C=CCc1cccc(/C=N/c2ncn[nH]2)c1O | -6.01% (inactive) | -17.7 | 2.92
18 | Cc1cc(C)nc(N(C#N)CC(=O)N(c2ccccc2)C(C)C)n1 | -23.3% (inactive) | -17.6 | 7.69
19 | C=CCNc1nc(-c2ccc(O)c(C(N)=O)c2)cs1 | -5% (inactive) | 38.5 | 8.5
20 | N#CC1=C(N)OC2=C(C(=O)CCC2)C1CCc1ccccc1 (stereo unspecified) | 12% (inactive) | -15.7 | 5.15
21 | CCCCSc1nc(N)c(C#N)c(-c2cccs2)c1C#N | 95.4% (active) | 86.1 | 41.7

Row | SMILES | growth inhibition | growth inhibition [1] [%] | condensed nuclei [%]
22 | Cc1cc2c(c(=O)n1CC1CCCO1)C(c1ccc3c(c1)OCO3)C(C#N)=C(N)O2 (stereo unspecified) | -29.9% (inactive) | -39 | 2.84
23 | CCOC(=O)c1ccc(N=Cc2nc(-c3ccccc3)oc2OC(C)=O)cc1 | 6.56% (inactive) | -17.5 | 12.1
24 | S=C(N=Nc1ccccc1)NNc1ccccc1 | 5.63% (inactive) | 9.94 | 9.9
25 | Cn1c(=O)c2c(nc(Br)n2Cc2ccc3ccccc3c2)n(C)c1=O | 57.1% (inactive) | 9.53 | 5.08
26 | O=C(NC1CCS(=O)(=O)C1)N1CCCCC1 (stereo unspecified) | 28.2% (inactive) | 4.61 | 9.88
27 | CCOC(=O)c1[nH]c2ccc(C)cc2c1N=CN(CC)CC | 1.88% (inactive) | -13 | 12.3
28 | O=C(CCC(=O)CCN1CCCCC1)CCN1CCCCC1 | 28.4% (inactive) | 14.4 | 16.4
29 | O=C(O)c1nsc(Cl)c1Cl | -41.6% (inactive) | -55.8 | 1.81
30 | N#Cc1c(N)nc(SCC(=O)NCCc2ccccc2)c(C#N)c1-c1cccs1 | 31.9% (inactive) | 4.22 | 7.98
31 | CC(C)CC(NC(=O)OC(C)(C)C)C(=O)NCc1ccccc1 (stereo unspecified) | 9.38% (inactive) | -13 | 1.7
32 | COC(=O)C(NC(=O)c1ccccc1)(Nc1nccs1)C(F)(F)F (stereo unspecified) | 60.8% (inactive) | 20.8 | 9.01
33 | CCC(=O)O[C@@H]1CC(=O)O[C@H](C)CC=CC=C[C@@H](O)[C@H](C)C[C@H](CC=O)[C@H](O[C@H]2O[C@H](C)[C@@H](O[C@H]3C[C@@](C)(O)[C@@H](OC(=O)CC)[C@H](C)O3)[C@H](N(C)C)[C@H]2O)[C@H]1OC | -45.9% (inactive) | -13.7 | 2.22
34 | Cc1cc(C)n(CC2CC(=O)N(c3cc(Cl)cc(Cl)c3)C2=O)n1 (stereo unspecified) | -36.8% (inactive) | -33.9 | 2.19
35 | CCN(CC)S(=O)(=O)c1cccc2c(N(C)C)cccc12 | -83.5% (inactive) | -46.3 | 4.17
36 | CC(C)(C)C1=Nn2c(nnc2-c2ccccn2)SC1 | -24.5% (inactive) | -54.2 | 2.89
37 | CN1CCN(c2ncnc3c2[nH]c2ccc(F)cc23)CC1 | 27.9% (inactive) | 14.8 | 6.32
38 | COc1ccc(C2CC(=O)c3sc(N)nc3C2)cc1 (stereo unspecified) | 57.6% (inactive) | 22.2 | 1.99
39 | Clc1ccc(-n2ncc3c(NCc4cccs4)ncnc32)cc1 | -12.9% (inactive) | -9.82 | 2.28
40 | Cn1c(OCc2ccco2)nc2c1c(=O)n(Cc1ccc(Cl)c(Cl)c1)c(=O)n2C | -4.69% (inactive) | -10 | 6.05
41 | Cc1ccc2[nH]c3c(N4CCCCCC4)ncnc3c2c1 | 96.5% (active) | 96 | 39.6
42 | CN(C)CC(O)COc1ccc(C(C)(C)c2ccc(OCC(O)CN(C)C)cc2)cc1 (stereo unspecified) | 61.9% (inactive) | 98.3 | 18.1
